We go through one sequence from publication PMC7862700, “An all-to-all approach to the identification of sequence-specific readers for epigenetic DNA modifications on cytosine”.

Common to all, as to assay: DAPPL (digital affinity profiling via proximity ligation, sequencing); 10 mM Tris-HCl pH 7.5, 50 mM NaCl, 1 mM DTT, 4% glycerol, room temperature, 30 min; GST-TFs on glutathione beads, 16-mer random dsDNA library, 0.1% formaldehyde crosslink after washing; high values mean tight binding
Experiment [1] deals with T1, FEV (Homo sapiens, UniProt Q99581 1-238).
T1 sequence: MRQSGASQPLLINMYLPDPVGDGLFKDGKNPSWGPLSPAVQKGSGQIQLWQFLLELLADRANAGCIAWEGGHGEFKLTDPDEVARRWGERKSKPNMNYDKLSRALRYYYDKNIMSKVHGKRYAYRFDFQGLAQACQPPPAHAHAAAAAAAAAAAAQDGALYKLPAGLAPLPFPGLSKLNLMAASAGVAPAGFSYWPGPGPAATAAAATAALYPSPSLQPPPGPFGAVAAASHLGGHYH
As to conditions: protein: recombinant; tags: N-terminal GST; dsDNA, one strand shown. The essentials: (§1)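 Yeast served to express human transcription factors as GST fusions, which were then captured on glutathione beads and labelled with DNA barcodes. Pooled with a tag-only sample, they were incubated with 200 nmole of a 16-mer random double-stranded DNA library for 30 min at room temperature in Tris/NaCl/DTT/glycerol buffer, washed, crosslinked with 0.1% formaldehyde, ligated by proximity, amplified by PCR and sequenced. Dividing each hexamer's read frequency for a factor by its frequency for the tag-only sample gives the binding signal.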

Experiment [2] has as its target ETV5 (Homo sapiens, UniProt P41161 1-510). As to conditions: protein: recombinant; tags: N-terminal GST; dsDNA, one strand shown. The procedure, abridged: as §1
The target in experiment [3] is HSF1 (Homo sapiens, UniProt Q00613 1-529). As to conditions: protein: recombinant; tags: N-terminal GST; chain copies: 3; dsDNA, one strand shown. The procedure, abridged:
as §1

In experiment [4] the target is T2, SPIC (Homo sapiens, UniProt Q8N5J4 1-248).
T2 sequence: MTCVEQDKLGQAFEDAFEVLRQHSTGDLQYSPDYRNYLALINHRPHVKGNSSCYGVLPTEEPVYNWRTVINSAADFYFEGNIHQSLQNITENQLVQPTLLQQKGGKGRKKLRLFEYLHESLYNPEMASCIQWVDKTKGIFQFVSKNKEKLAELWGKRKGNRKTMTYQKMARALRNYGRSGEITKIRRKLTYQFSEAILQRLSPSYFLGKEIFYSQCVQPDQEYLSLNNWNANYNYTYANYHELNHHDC
As to conditions: protein: recombinant; tags: N-terminal GST; dsDNA, one strand shown. The procedure, abridged: as §1

Experiment [5] concerns the target ELF4 (Homo sapiens, UniProt Q99607 1-663). As to conditions: protein: recombinant; tags: N-terminal GST; dsDNA, one strand shown. The procedure, abridged:
as §1

Experiment [6] concerns the target T3, ELK4 (Homo sapiens, UniProt P28324-2 1-405).
T3 sequence: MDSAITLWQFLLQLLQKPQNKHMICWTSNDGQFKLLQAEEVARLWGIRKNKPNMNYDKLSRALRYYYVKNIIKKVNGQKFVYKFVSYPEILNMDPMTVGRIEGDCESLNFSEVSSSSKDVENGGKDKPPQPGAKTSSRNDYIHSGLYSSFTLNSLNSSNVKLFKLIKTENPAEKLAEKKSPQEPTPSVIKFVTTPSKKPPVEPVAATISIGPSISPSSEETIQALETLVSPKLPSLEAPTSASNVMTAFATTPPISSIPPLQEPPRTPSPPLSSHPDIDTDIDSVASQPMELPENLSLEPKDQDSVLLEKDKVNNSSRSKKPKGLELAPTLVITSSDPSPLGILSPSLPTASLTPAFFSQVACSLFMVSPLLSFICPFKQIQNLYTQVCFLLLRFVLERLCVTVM
As to conditions: protein: recombinant; tags: N-terminal GST; dsDNA, one strand shown. The procedure, abridged: as §1

Experiment [7] addresses T4, ETV2 (Homo sapiens, UniProt O00321 1-342).
T4 sequence: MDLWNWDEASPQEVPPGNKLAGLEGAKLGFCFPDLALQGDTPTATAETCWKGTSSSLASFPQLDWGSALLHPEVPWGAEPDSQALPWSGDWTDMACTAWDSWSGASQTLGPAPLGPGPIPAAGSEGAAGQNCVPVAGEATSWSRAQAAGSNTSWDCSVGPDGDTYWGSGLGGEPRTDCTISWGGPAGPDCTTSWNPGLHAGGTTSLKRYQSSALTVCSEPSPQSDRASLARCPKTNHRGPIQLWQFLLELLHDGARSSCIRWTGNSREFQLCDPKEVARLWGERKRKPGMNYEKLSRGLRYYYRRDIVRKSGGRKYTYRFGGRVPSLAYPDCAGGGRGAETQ
The note with it: protein: recombinant; tags: N-terminal GST; dsDNA, one strand shown. The procedure, abridged: as §1

For experiment [8], the target named is T5, ELF3 (Homo sapiens, UniProt P78545 1-371).
T5 sequence: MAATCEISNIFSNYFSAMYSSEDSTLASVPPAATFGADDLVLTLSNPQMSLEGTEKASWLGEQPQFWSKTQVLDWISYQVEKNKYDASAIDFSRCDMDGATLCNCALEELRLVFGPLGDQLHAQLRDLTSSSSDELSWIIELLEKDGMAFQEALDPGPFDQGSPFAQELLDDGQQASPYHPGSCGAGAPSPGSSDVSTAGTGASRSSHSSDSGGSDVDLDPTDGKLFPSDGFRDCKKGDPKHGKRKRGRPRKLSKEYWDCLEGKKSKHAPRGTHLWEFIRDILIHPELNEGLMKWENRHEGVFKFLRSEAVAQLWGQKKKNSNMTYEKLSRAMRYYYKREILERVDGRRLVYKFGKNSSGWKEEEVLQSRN
The note with it: protein: recombinant; tags: N-terminal GST; dsDNA, one strand shown. The essentials: as §1

Experiment [9] deals with CRX (Homo sapiens, UniProt O43186 1-299). The note with it: protein: recombinant; tags: N-terminal GST; dsDNA, one strand shown. The essentials:
as §1

In experiment [10] the target is ETV1 (Homo sapiens, UniProt P50549 1-477). As to conditions: protein: recombinant; tags: N-terminal GST; dsDNA, one strand shown. The procedure, abridged:
as §1

Experiment [11] has as its target T6, ERF (Homo sapiens, UniProt P50548 1-548).
T6 sequence: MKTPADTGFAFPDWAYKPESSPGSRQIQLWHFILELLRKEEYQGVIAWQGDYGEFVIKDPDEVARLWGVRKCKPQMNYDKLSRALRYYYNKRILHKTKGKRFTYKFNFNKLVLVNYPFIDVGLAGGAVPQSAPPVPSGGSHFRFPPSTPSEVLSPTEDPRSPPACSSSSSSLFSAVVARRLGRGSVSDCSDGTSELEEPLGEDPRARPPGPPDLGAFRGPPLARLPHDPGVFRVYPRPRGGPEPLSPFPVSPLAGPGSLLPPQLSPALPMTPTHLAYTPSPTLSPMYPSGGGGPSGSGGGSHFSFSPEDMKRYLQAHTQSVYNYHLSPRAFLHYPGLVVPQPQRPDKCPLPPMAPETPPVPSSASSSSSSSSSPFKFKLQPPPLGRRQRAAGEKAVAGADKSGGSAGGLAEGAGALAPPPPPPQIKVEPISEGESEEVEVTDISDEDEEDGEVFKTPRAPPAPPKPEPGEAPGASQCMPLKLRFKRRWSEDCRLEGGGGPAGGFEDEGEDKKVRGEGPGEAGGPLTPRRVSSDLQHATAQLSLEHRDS
The note with it: protein: recombinant; tags: N-terminal GST; dsDNA, one strand shown. The essentials:
as §1

The target of experiment [12] is T7, ETV3L (Homo sapiens, UniProt Q6ZN32 1-361).
T7 sequence: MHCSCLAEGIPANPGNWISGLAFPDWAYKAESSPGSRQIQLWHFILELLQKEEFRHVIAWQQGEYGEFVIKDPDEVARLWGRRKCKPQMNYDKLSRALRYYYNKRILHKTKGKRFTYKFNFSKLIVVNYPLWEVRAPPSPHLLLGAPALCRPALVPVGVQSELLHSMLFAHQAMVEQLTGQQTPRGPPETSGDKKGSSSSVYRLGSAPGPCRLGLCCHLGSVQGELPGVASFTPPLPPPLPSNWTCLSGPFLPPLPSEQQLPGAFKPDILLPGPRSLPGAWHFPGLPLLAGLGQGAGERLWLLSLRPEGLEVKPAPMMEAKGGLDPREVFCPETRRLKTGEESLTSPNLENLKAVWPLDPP
The note with it: protein: recombinant; tags: N-terminal GST; dsDNA, one strand shown. The essentials: as §1

The target in experiment [13] is T8, ETS2 (Homo sapiens, UniProt P15036 1-469).
T8 sequence: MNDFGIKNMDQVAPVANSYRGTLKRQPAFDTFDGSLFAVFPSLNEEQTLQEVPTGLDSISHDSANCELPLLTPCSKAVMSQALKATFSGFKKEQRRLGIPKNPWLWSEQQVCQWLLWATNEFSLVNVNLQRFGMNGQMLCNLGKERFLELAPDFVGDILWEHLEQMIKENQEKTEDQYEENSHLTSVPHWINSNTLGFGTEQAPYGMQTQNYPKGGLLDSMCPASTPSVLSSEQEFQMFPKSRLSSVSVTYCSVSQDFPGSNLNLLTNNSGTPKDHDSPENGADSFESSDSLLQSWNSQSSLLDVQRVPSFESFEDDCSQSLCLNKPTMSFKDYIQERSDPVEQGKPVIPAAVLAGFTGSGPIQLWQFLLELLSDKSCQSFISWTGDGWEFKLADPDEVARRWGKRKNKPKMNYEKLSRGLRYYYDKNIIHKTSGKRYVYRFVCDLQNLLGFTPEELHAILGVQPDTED
The note with it: protein: recombinant; tags: N-terminal GST; dsDNA, one strand shown. The procedure, abridged: as §1

Experiment [14] concerns the target T9, SPDEF (Homo sapiens, UniProt O95238 1-335).
T9 sequence: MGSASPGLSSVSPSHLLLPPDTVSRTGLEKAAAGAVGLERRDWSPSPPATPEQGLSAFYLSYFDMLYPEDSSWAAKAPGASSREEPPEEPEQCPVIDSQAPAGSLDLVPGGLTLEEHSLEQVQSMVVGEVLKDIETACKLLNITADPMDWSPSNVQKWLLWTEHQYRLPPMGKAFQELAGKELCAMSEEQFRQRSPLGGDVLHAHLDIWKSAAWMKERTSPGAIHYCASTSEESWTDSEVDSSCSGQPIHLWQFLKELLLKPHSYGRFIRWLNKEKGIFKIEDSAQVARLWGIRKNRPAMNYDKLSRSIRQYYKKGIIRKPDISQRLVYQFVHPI
The note with it: protein: recombinant; tags: N-terminal GST; dsDNA, one strand shown. The procedure, abridged:
as §1

The target in experiment [15] is T10, ETV7 (Homo sapiens, UniProt Q9Y603 1-341).
T10 sequence: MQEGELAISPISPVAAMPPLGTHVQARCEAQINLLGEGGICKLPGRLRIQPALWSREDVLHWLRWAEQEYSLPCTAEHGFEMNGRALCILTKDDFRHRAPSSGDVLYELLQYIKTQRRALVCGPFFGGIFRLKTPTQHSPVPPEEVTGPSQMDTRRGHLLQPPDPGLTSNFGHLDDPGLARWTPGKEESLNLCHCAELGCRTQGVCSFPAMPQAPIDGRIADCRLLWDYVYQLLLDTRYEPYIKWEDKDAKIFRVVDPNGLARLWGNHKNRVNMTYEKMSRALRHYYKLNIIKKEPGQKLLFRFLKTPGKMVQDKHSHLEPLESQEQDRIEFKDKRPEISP
As to conditions: protein: recombinant; tags: N-terminal GST; dsDNA, one strand shown. The essentials: as §1

Experiment [16] deals with T11, ELF5 (Homo sapiens, UniProt Q9UKW6-2 1-255).
T11 sequence: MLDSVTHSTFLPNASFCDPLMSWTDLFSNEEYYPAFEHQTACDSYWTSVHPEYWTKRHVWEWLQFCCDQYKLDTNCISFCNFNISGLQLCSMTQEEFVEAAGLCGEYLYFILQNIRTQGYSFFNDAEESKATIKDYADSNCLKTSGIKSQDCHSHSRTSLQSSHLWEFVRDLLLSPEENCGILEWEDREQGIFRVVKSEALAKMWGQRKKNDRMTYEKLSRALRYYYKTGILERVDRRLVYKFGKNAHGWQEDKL
As to conditions: protein: recombinant; tags: N-terminal GST; dsDNA, one strand shown. The essentials:
as §1

The target in experiment [17] is T12, ETV3 (Homo sapiens, UniProt P41162-2 1-143).
T12 sequence: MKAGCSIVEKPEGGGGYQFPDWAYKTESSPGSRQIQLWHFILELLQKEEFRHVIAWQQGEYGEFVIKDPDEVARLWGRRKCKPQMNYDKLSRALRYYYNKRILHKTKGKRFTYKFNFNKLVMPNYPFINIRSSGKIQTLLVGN
The note with it: protein: recombinant; tags: N-terminal GST; dsDNA, one strand shown. The procedure, abridged:
as §1

For experiment [18], the target named is ETV6 (Homo sapiens, UniProt P41212 1-452). As to conditions: protein: recombinant; tags: N-terminal GST; dsDNA, one strand shown. The essentials:
as §1

Chain of CRX (O43186 whole entry): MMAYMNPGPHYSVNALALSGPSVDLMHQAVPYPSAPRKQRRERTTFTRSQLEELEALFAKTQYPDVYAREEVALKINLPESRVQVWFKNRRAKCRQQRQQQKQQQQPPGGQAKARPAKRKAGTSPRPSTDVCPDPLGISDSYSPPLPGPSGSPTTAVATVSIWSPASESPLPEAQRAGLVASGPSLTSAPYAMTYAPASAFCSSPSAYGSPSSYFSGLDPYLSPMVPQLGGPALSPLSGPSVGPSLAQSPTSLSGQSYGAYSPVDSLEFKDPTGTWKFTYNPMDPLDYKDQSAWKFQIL
Chain of ETV6 (P41212 whole entry): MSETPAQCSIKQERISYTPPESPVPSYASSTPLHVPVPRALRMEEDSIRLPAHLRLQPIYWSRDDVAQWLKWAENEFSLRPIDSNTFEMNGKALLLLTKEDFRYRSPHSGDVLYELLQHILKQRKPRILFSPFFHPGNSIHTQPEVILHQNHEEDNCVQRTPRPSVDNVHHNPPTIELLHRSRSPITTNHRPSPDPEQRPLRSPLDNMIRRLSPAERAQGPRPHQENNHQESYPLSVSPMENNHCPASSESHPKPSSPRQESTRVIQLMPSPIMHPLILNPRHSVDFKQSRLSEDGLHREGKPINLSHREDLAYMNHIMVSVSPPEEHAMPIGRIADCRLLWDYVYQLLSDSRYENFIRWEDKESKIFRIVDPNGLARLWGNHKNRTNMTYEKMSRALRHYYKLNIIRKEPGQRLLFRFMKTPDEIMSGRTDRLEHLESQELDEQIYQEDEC
Chain of ETV5 (P41161 whole entry): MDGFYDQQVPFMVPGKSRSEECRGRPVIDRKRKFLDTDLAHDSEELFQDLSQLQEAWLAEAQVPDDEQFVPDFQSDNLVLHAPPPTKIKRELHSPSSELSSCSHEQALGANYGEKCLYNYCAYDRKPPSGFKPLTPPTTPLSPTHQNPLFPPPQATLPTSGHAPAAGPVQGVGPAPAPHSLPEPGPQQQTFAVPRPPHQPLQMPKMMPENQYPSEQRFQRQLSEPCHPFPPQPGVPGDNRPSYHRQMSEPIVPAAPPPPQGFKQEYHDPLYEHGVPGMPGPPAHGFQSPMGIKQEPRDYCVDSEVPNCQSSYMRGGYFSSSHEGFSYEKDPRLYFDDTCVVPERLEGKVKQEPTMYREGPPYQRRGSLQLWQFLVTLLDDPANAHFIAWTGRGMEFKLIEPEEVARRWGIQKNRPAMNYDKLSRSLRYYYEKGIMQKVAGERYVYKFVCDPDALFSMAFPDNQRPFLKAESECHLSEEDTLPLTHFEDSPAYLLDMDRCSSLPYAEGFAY
Chain of ETV1 (P50549 whole entry): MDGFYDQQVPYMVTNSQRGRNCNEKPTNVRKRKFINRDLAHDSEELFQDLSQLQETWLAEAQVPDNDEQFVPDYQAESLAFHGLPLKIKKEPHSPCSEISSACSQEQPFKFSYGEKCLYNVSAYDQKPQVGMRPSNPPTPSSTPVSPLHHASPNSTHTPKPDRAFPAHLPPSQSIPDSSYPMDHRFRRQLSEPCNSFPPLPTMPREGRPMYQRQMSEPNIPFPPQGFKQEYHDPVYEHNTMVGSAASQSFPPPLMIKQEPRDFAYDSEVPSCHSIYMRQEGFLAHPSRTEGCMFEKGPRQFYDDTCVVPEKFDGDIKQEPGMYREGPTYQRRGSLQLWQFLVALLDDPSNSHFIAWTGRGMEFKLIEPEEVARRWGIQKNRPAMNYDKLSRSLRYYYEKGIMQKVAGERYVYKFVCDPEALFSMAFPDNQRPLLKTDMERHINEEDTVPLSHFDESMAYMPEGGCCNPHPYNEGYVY
Chain of ELF4 (Q99607 whole entry): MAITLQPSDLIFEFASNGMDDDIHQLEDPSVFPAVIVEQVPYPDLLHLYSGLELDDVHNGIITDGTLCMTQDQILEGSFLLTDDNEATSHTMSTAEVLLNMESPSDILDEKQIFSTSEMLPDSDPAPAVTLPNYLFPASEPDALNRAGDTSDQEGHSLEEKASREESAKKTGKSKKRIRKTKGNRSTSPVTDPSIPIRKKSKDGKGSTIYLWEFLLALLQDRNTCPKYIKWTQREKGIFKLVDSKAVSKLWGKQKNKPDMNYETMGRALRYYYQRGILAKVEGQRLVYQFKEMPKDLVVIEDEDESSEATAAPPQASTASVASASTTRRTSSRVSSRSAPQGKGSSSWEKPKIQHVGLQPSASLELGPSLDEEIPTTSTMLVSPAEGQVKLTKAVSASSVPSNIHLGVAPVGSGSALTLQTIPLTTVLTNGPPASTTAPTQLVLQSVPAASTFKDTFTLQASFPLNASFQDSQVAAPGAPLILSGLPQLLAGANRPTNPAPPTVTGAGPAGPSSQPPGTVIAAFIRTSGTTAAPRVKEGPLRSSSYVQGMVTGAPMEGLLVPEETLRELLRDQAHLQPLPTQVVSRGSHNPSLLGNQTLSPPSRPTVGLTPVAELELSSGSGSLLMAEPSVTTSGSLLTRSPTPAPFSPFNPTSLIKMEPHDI
Chain of HSF1 (Q00613 whole entry): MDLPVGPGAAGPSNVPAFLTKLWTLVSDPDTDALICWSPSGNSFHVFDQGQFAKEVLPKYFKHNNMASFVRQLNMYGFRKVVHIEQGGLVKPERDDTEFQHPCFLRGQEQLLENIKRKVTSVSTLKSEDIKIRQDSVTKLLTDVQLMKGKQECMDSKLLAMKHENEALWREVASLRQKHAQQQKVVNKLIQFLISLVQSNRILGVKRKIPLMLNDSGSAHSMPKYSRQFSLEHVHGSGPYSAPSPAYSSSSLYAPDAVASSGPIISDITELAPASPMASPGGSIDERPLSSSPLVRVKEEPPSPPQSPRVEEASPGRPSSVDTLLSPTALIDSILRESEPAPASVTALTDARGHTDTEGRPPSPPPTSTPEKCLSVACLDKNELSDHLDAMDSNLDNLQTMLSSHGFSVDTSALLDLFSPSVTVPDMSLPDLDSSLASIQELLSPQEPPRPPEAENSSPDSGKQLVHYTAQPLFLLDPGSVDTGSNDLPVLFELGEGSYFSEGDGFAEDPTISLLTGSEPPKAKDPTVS

With ATTGTT, the binding signal in experiment [1] was 1.52 fold enrichment (6-mer frequency, TF over GST control); in experiment [2], 1.57 fold enrichment (6-mer frequency, TF over GST control); in experiment [3], 1.63 fold enrichment (6-mer frequency, TF over GST control); in experiment [4] it was 1.45 fold enrichment (6-mer frequency, TF over GST control); in [5], 1.41 fold enrichment (6-mer frequency, TF over GST control); in experiment [6] it was 1.4 fold enrichment (6-mer frequency, TF over GST control). Also, the binding signal is 1.57 fold enrichment (6-mer frequency, TF over GST control) in experiment [7]; 1.49 fold enrichment (6-mer frequency, TF over GST control) in experiment [8]; 1.55 fold enrichment (6-mer frequency, TF over GST control) in experiment [9]; 1.47 fold enrichment (6-mer frequency, TF over GST control) in [10]; 1.65 fold enrichment (6-mer frequency, TF over GST control) in [11]; 1.55 fold enrichment (6-mer frequency, TF over GST control) in [12]. Also, the binding signal in experiment [13] was 1.47 fold enrichment (6-mer frequency, TF over GST control); in experiment [14] it was 1.46 fold enrichment (6-mer frequency, TF over GST control); in experiment [15] it was 1.47 fold enrichment (6-mer frequency, TF over GST control); in experiment [16] it was 1.36 fold enrichment (6-mer frequency, TF over GST control); in [17], 1.56 fold enrichment (6-mer frequency, TF over GST control); in experiment [18] it was 1.51 fold enrichment (6-mer frequency, TF over GST control).
